From publication PMC7862700, “An all-to-all approach to the identification of sequence-specific readers for epigenetic DNA modifications on cytosine”

How the values were obtained:
Assay in all cases: DAPPL (digital affinity profiling via proximity ligation, sequencing); 10 mM Tris-HCl pH 7.5, 50 mM NaCl, 1 mM DTT, 4% glycerol, room temperature, 30 min; GST-TFs on glutathione beads, 16-mer random dsDNA library, 0.1% formaldehyde crosslink after washing; high values mean tight binding
FLI1 = molecular target: T1, FLI1 (Homo sapiens, UniProt Q01543 1-452); settings: protein: recombinant; tags: N-terminal GST; dsDNA, one strand shown
T1 sequence: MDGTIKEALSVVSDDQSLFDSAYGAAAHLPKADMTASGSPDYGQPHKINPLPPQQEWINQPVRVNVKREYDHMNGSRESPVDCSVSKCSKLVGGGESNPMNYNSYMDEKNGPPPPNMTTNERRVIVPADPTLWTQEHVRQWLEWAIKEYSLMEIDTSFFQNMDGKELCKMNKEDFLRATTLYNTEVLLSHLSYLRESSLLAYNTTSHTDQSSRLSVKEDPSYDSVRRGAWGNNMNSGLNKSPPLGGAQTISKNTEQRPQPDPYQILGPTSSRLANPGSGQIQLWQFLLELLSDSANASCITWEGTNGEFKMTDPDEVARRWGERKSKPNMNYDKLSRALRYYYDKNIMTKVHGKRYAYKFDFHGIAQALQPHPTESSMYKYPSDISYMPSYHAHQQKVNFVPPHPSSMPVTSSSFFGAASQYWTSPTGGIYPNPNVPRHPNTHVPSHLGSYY
In short: (§1)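 Human transcription factors carrying a GST fusion were produced in yeast, bound to glutathione beads, tagged with DNA barcodes and pooled together with a tag-only sample. Each pool was held with 200 nmole of a random double-stranded 16-mer DNA library in Tris/NaCl/DTT/glycerol buffer for 30 min at room temperature, then washed, crosslinked in 0.1% formaldehyde, proximity-ligated with BsaI/T4 ligase (1 h, 37 °C), PCR-amplified and sequenced on an Illumina NextSeq500. Binding signal is the read frequency of each hexamer for a given factor divided by its frequency in the tag-only sample.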

ELK1 = molecular target: T2, ELK1 (Homo sapiens, UniProt P19419 1-428); settings: protein: recombinant; tags: N-terminal GST; dsDNA, one strand shown
T2 sequence: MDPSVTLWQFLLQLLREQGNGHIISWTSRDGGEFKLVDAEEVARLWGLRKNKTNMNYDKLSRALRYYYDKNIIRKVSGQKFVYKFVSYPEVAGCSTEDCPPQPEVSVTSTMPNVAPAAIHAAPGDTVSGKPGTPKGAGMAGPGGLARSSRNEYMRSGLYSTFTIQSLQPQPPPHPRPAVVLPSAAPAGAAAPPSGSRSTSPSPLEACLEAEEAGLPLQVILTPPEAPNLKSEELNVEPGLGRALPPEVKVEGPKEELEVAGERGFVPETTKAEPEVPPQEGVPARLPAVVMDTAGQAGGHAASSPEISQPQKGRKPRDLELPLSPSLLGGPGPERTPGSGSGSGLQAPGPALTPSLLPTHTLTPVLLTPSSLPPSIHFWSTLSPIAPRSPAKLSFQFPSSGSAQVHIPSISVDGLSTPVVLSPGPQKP
In short: as §1

GABPA = molecular target: T3, GABPA (Homo sapiens, UniProt Q06546 1-454); settings: protein: recombinant; tags: N-terminal GST; dsDNA, one strand shown
T3 sequence: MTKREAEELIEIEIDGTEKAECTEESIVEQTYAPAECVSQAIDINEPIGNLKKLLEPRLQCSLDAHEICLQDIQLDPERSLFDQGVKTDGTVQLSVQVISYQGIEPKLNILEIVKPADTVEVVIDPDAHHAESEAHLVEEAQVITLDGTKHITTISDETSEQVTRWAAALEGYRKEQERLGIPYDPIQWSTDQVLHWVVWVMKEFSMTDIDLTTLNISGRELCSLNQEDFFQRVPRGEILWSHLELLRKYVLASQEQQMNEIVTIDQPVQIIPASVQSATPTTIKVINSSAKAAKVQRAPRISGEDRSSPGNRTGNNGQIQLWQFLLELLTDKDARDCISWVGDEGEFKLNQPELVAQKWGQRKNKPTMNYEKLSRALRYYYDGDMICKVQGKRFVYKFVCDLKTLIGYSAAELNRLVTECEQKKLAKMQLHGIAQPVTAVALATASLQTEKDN
In short: as §1

ERG = molecular target: T4, ERG (Homo sapiens, UniProt P11308 1-479); settings: protein: recombinant; tags: N-terminal GST; dsDNA, one strand shown
T4 sequence: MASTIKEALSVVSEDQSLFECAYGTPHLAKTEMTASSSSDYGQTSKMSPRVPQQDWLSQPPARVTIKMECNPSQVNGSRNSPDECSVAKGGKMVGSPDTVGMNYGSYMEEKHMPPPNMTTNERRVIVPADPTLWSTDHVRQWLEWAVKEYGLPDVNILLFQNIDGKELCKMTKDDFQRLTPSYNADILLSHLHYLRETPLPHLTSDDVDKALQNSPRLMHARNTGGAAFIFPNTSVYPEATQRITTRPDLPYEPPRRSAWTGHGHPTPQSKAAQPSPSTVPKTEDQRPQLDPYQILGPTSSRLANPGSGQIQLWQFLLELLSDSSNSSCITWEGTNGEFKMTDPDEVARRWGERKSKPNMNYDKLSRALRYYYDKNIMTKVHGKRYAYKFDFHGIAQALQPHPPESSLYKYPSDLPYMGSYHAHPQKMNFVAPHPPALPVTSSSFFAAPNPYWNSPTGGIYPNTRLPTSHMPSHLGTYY
In short: as §1

ELF1 = ELF1 (Homo sapiens, UniProt P32519 1-619); settings: protein: recombinant; tags: N-terminal GST; dsDNA, one strand shown
In short: as §1

EHF = molecular target: T5, EHF (Homo sapiens, UniProt Q9NZC4 1-300); settings: protein: recombinant; tags: N-terminal GST; dsDNA, one strand shown
T5 sequence: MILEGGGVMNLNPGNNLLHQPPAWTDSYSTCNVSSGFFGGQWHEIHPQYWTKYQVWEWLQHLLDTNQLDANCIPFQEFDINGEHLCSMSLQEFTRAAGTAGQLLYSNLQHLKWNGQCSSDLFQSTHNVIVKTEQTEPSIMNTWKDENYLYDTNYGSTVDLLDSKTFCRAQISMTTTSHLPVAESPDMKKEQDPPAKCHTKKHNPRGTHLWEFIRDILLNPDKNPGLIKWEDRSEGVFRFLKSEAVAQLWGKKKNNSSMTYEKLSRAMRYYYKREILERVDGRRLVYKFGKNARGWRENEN
In short: as §1

SPI1 = SPI1 (Homo sapiens, UniProt P17947 1-270); settings: protein: recombinant; tags: N-terminal GST; dsDNA, one strand shown
In short: as §1

SPIB = SPIB (Homo sapiens, UniProt Q01892 1-262); settings: protein: recombinant; tags: N-terminal GST; dsDNA, one strand shown
In short: as §1

ELK3 = molecular target: T6, ELK3 (Homo sapiens, UniProt P41970 1-407); settings: protein: recombinant; tags: N-terminal GST; dsDNA, one strand shown
T6 sequence: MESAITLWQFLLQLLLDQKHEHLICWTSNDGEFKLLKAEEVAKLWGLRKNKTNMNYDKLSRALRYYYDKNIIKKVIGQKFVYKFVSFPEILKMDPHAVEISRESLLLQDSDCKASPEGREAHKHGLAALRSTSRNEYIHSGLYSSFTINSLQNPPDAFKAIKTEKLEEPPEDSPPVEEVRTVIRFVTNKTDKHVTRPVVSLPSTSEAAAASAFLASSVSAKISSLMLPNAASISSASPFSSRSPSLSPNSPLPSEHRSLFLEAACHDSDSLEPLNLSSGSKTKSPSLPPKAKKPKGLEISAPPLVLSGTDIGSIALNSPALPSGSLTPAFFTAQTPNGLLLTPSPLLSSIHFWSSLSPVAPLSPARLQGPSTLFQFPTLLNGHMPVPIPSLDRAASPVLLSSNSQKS
In short: as §1

FEV = molecular target: T7, FEV (Homo sapiens, UniProt Q99581 1-238); settings: protein: recombinant; tags: N-terminal GST; dsDNA, one strand shown
T7 sequence: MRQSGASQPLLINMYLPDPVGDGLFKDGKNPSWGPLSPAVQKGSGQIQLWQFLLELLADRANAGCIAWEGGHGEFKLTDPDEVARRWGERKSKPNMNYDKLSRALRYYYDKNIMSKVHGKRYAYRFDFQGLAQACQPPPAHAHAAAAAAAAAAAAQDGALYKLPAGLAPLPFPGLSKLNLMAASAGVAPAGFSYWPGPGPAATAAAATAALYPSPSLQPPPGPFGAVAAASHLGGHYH
In short: as §1

ETV5 = ETV5 (Homo sapiens, UniProt P41161 1-510); settings: protein: recombinant; tags: N-terminal GST; dsDNA, one strand shown
In short: as §1

HSF1 = HSF1 (Homo sapiens, UniProt Q00613 1-529); settings: protein: recombinant; tags: N-terminal GST; chain copies: 3; dsDNA, one strand shown
In short: as §1

SPIC = molecular target: T8, SPIC (Homo sapiens, UniProt Q8N5J4 1-248); settings: protein: recombinant; tags: N-terminal GST; dsDNA, one strand shown
T8 sequence: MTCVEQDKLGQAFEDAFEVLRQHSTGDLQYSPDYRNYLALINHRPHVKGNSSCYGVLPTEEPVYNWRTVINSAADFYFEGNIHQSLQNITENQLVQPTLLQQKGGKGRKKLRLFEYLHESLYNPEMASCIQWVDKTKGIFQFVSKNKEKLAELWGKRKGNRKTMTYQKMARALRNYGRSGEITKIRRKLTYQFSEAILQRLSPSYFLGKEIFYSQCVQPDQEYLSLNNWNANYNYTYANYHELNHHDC
In short: as §1

ELF4 = ELF4 (Homo sapiens, UniProt Q99607 1-663); settings: protein: recombinant; tags: N-terminal GST; dsDNA, one strand shown
In short: as §1

ELK4 = molecular target: T9, ELK4 (Homo sapiens, UniProt P28324-2 1-405); settings: protein: recombinant; tags: N-terminal GST; dsDNA, one strand shown
T9 sequence: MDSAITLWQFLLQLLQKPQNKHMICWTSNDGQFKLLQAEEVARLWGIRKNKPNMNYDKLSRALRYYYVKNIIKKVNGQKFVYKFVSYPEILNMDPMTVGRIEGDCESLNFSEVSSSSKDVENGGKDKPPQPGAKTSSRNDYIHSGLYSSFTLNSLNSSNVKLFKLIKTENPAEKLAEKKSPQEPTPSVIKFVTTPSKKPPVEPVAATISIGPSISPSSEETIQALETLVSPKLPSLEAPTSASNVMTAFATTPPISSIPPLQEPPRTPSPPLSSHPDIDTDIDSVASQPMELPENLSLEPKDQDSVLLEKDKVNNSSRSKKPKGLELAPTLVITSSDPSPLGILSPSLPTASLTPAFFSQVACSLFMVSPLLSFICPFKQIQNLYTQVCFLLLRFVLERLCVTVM
In short: as §1

ETV2 = molecular target: T10, ETV2 (Homo sapiens, UniProt O00321 1-342); settings: protein: recombinant; tags: N-terminal GST; dsDNA, one strand shown
T10 sequence: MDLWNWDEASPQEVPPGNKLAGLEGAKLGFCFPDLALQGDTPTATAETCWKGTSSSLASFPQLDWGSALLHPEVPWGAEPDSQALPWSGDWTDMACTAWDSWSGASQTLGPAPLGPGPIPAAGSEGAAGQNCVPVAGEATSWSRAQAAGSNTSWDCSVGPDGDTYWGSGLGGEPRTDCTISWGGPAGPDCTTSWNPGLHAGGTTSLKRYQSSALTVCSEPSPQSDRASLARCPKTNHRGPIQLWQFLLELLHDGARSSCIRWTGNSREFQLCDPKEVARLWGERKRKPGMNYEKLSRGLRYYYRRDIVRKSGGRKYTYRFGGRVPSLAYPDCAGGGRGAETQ
In short: as §1

ELF3 = molecular target: T11, ELF3 (Homo sapiens, UniProt P78545 1-371); settings: protein: recombinant; tags: N-terminal GST; dsDNA, one strand shown
T11 sequence: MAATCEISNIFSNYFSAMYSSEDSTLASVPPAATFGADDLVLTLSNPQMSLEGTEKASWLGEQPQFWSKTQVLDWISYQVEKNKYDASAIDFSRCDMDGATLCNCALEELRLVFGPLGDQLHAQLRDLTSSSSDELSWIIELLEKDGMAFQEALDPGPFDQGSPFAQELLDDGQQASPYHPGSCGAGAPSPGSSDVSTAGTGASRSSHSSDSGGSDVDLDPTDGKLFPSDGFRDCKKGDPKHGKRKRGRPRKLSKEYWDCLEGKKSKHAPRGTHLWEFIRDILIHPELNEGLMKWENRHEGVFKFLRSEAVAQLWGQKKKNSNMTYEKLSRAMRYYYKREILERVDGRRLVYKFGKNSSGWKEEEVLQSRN
In short: as §1

CRX = CRX (Homo sapiens, UniProt O43186 1-299); settings: protein: recombinant; tags: N-terminal GST; dsDNA, one strand shown
In short: as §1

ETV1 = ETV1 (Homo sapiens, UniProt P50549 1-477); settings: protein: recombinant; tags: N-terminal GST; dsDNA, one strand shown
In short: as §1

CRX, sequence (O43186 whole entry): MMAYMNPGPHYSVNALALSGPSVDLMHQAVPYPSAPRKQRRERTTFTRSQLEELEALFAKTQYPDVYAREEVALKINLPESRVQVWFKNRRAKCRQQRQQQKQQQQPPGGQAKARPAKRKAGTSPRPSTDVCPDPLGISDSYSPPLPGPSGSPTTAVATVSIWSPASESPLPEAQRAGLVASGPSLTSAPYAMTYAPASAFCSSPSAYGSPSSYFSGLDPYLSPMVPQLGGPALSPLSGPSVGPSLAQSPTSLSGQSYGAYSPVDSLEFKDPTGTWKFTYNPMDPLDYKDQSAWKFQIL
ETV5, sequence (P41161 whole entry): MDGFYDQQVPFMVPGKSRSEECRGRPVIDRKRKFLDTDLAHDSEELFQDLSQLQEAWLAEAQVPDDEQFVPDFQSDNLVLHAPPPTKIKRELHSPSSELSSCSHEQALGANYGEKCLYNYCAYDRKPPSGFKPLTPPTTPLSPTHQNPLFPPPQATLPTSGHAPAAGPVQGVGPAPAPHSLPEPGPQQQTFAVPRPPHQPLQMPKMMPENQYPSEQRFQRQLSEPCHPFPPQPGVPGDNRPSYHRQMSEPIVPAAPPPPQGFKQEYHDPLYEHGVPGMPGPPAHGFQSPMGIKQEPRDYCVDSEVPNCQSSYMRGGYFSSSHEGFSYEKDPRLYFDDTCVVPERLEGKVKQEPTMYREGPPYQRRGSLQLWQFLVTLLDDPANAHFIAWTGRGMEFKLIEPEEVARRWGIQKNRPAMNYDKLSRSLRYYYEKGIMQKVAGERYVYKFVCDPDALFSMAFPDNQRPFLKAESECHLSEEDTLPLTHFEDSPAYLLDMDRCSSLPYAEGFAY
SPIB, sequence (Q01892 whole entry): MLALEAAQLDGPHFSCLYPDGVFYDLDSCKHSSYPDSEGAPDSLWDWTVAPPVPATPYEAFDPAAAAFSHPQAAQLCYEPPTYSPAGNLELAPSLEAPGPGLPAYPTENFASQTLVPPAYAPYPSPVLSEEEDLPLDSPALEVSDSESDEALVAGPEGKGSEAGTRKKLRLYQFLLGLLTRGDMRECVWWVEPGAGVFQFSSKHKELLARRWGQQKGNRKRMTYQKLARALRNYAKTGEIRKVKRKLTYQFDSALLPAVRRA
ELF4, sequence (Q99607 whole entry): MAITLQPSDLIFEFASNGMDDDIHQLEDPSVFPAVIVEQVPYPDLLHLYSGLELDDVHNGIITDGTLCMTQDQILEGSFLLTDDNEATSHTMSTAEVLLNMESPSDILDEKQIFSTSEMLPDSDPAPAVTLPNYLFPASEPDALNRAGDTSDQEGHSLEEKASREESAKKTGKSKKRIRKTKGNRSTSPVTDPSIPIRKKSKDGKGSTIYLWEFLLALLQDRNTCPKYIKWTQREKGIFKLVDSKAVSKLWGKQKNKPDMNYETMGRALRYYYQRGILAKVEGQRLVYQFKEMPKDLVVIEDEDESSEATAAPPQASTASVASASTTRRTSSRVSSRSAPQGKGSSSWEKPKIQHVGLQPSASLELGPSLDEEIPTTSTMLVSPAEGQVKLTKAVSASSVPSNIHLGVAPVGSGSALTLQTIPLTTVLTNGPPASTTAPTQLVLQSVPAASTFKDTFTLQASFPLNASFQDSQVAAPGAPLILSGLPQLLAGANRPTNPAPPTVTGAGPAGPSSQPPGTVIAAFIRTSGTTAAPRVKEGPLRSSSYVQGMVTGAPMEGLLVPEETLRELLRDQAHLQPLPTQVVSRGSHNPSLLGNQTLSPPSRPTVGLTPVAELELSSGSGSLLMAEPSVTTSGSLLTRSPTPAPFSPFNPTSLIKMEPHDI
ELF1, sequence (P32519 whole entry): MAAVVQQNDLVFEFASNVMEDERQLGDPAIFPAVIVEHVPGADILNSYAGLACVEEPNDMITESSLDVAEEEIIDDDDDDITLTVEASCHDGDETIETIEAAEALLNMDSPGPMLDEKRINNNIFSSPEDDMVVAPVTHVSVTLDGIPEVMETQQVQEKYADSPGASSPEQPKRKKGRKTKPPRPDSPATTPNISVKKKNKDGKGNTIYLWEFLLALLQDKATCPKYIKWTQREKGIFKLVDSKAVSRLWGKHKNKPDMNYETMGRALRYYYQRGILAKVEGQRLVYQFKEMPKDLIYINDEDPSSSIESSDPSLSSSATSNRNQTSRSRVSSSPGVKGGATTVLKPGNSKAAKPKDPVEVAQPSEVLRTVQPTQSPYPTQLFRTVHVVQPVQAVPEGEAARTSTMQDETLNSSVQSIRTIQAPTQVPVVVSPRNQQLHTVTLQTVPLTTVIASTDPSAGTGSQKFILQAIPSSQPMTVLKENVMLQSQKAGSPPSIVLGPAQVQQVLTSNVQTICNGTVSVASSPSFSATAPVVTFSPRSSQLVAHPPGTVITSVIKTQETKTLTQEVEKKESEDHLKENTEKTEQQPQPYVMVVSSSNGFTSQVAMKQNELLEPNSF
ETV1, sequence (P50549 whole entry): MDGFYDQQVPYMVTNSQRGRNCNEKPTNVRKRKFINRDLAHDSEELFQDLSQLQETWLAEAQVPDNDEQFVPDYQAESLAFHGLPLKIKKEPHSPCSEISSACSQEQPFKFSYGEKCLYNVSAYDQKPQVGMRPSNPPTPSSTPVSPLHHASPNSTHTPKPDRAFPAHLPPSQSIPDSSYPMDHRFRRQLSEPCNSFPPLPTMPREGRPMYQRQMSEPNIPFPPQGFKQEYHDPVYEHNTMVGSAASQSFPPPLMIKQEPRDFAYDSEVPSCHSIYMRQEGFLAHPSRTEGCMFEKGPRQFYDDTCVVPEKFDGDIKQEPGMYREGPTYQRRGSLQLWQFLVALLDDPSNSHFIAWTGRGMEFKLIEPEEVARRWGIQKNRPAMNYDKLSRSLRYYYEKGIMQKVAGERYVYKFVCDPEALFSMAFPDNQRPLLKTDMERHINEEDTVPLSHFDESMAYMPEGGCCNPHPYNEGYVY
HSF1, sequence (Q00613 whole entry): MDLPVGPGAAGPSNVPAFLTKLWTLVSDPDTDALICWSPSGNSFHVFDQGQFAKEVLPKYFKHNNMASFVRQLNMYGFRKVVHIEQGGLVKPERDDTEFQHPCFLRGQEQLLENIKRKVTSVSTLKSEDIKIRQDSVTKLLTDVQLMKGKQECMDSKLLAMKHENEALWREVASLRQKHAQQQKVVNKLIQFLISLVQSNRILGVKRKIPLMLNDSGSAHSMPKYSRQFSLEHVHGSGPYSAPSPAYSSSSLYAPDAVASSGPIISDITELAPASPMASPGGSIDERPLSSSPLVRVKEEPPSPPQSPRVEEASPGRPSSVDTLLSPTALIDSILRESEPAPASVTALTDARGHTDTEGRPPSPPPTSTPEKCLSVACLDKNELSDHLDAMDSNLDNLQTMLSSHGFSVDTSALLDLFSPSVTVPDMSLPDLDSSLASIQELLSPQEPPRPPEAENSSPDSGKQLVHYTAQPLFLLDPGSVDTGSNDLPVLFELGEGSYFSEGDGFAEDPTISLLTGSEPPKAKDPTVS

For GCTTTA, the binding signal (FLI1) was 1.19 fold enrichment (6-mer frequency, TF over GST control), the binding signal (ELK1) was 1.13 fold enrichment (6-mer frequency, TF over GST control) and the binding signal (GABPA) was 1.08 fold enrichment (6-mer frequency, TF over GST control). For the same sequence, the binding signal (ERG) was 1.05 fold enrichment (6-mer frequency, TF over GST control), the binding signal (ELF1) was 1.09 fold enrichment (6-mer frequency, TF over GST control) and the binding signal (EHF) was 1.09 fold enrichment (6-mer frequency, TF over GST control). For the same sequence, the binding signal (SPI1) was 1.16 fold enrichment (6-mer frequency, TF over GST control), the binding signal (SPIB) was 1.09 fold enrichment (6-mer frequency, TF over GST control) and the binding signal (ELK3) was 1.24 fold enrichment (6-mer frequency, TF over GST control). The binding signal (FEV) was 1.04 fold enrichment (6-mer frequency, TF over GST control), the binding signal (ETV5) was 1.06 fold enrichment (6-mer frequency, TF over GST control) and the binding signal (HSF1) was 1.25 fold enrichment (6-mer frequency, TF over GST control). For the same sequence, the binding signal (SPIC) was 1.13 fold enrichment (6-mer frequency, TF over GST control), the binding signal (ELF4) was 1.14 fold enrichment (6-mer frequency, TF over GST control) and the binding signal (ELK4) was 1.2 fold enrichment (6-mer frequency, TF over GST control). The binding signal (ETV2) was 1.16 fold enrichment (6-mer frequency, TF over GST control), the binding signal (ELF3) was 1.13 fold enrichment (6-mer frequency, TF over GST control) and the binding signal (CRX) was 1.81 fold enrichment (6-mer frequency, TF over GST control). For the same sequence, the binding signal (ETV1) was 1.06 fold enrichment (6-mer frequency, TF over GST control).
